# Laboratory results reported in PubChem BioAssay (NCI).
# About 83,000 compounds went through this panel and 20% of them were active in at least one assay; those are over-represented in the sample as a whole.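 Negative percent growth values reflect cell death: -40 means 40% of the cells present at the start died, and -100 means all died.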 Unmarked numbers belong to inactive results. Calls of active or inactive are those of the source. How the source made its calls: active means growth percent below 10; inactive means the rest.
# Tests used:
# Experiment in all cases: NCI-60 one-dose screen, 48 h (100 = growth as untreated, 0 = no growth, -100 = all killed)
# Conditions in all cases: 10 µM unless noted
# [1] = system: HCT-15 colon
# [2] = system: HT29 colon
# [3] = system: SNB-75 CNS
# [4] = system: SNB-19 CNS
# [5] = system: U251 CNS
# [6] = system: PC-3 prostate
# [7] = system: SK-MEL-5 melanoma
# [8] = system: UACC-62 melanoma
# [9] = system: LOX IMVI melanoma
# [10] = system: SK-MEL-28 melanoma
# [11] = system: SK-MEL-2 melanoma
# [12] = system: EKVX NSCLC
# [13] = system: SN12C renal
# [14] = system: UO-31 renal
# [15] = system: TK-10 renal
# [16] = system: ACHN renal
# [17] = system: CAKI-1 renal
# [18] = system: A498 renal
# [19] = system: CCRF-CEM leukemia
# [20] = system: MOLT-4 leukemia
Compound,growth [1],growth [2],growth [3],growth [4],growth [5],growth [6],growth [7],growth [8],growth [9],growth [10],growth [11],growth [12],growth [13],growth [14],growth [15],growth [16],growth [17],growth [18],growth [19],growth [20]
N/C(=N\N=C\c1cc2ccccc2[nH]1)N/N=C/c1cc2ccccc2[nH]1,93.5%,95.7%,85.9%,97.6%,101%,89.3%,84.9%,99.2%,98.4%,103%,100%,79.7%,89.9%,74.1%,116%,109%,87.3%,95.6%,84.4%,84.6%
Cn1c(COC(=O)NCCn2ccnc2)nc2c(N3CCOCC3)nc(-c3ccccc3)nc21,-51.3% (active),-12.1% (active),-89.9% (active),8.21% (active),-61% (active),-74.7% (active),-96% (active),-93.9% (active),-88.9% (active),-98.8% (active),-69.6% (active),-64.5% (active),-90.3% (active),-100% (active),-83.3% (active),-100% (active),-94.2% (active),-24.2% (active),-17.9% (active),-10.3% (active)
C=C(C)[C@@H]1CC[C@]2(C(=O)NCCCN(CCC#N)CCC#N)CC[C@]3(C)[C@H](CC[C@@H]4[C@@]5(C)CCC(=O)C(C)(C)[C@@H]5CC[C@]43C)[C@@H]12,101%,99.1%,92%,98.9%,94.1%,94.4%,102%,99.6%,101%,107%,105%,91%,98.2%,87.3%,98.4%,107%,94.4%,102%,106%,110%
COc1cc(Nc2cc(O)c3c(=O)cc(-c4ccccc4)oc3c2)cc(OC)c1,25%,3.58% (active),-9.05% (active),43.1%,22.8%,27.8%,28.6%,42.5%,41.7%,68.5%,13.2%,38.2%,44.3%,40.3%,44%,48.3%,47.2%,-4.73% (active),10.8%,24.6%
COc1cc(C2CC(c3cccc(Nc4ccncc4)c3)=NN2c2ccc(Cl)cc2)cc(OC)c1OC (stereo not given),-36.4% (active),-30.3% (active),26.1%,57.9%,-53.2% (active),-22% (active),-50.7% (active),91.1%,-88.8% (active),-83.2% (active),55.8%,65.2%,54.7%,42.4%,68.4%,-62.1% (active),19.2%,64.1%,-9.68% (active),-17.3% (active)
O=S(=O)(NCCCNc1nccc(-c2c(-c3ccc(F)c(O)c3)nc3sccn23)n1)c1ccc(F)cc1,6.51% (active),9.5% (active),51.3%,19.7%,2.83% (active),8.22% (active),-45.1% (active),-42.2% (active),2.15% (active),9.19% (active),-29.9% (active),30.6%,4.8% (active),-1.81% (active),27.6%,6.06% (active),8.16% (active),-10.9% (active),-13.2% (active),-3.88% (active)
CCCCCCCCCCCCCCCC(=O)OC[C@@]1(O)C[C@@]23CC[C@@H]4C(C)(C)CCC[C@@]4(C)[C@@H]2CC[C@H]1C3,97.9%,92.2%,112%,102%,95.8%,94.8%,98.3%,85.8%,93.4%,121%,105%,109%,93.6%,84.7%,100%,106%,74.2%,97.7%,43.2%,57.3%
CNC(=O)c1c(NC(=O)c2ccc(C(C)C)cc2)sc2c(CN(C)C)c(O)ccc12,14.2%,87.1%,98.1%,103%,81.7%,79.4%,96%,99.9%,57.3%,94.5%,90.2%,90.2%,99.4%,64.5%,86.8%,66.6%,85.1%,58.9%,56.7%,72.4%
Clc1ccc(N2N=C(c3cccc(Nc4ccncc4)c3)CC2c2ccc(Br)cc2)cc1 (stereo not given),-74.7% (active),-2.76% (active),79.2%,80.8%,-41.5% (active),22%,68.6%,101%,-96% (active),-85.5% (active),94.7%,77.9%,54.3%,43.2%,62.3%,2.34% (active),27.3%,71.6%,3.27% (active),-0.295% (active)
Clc1ccc(N2N=C(c3cccc(Nc4ccncc4)c3)CC2c2ccccc2)cc1 (stereo not given),103%,80.7%,65%,95.6%,90.4%,84.9%,94%,96.9%,86.8%,90.4%,107%,82.5%,86.1%,83.1%,106%,94.9%,76.2%,84.5%,96.3%,89.4%
Clc1ccc(N2N=C(c3cccc(Nc4ccncc4)c3)CC2c2ccc3c(c2)OCO3)cc1 (stereo not given),-21.1% (active),3.63% (active),55.9%,80.6%,5.93% (active),31.3%,30.9%,90.8%,-74.4% (active),-12.5% (active),94.4%,74.8%,62.6%,41.9%,83.5%,41.6%,10%,69.7%,5.74% (active),2.58% (active)
Cc1c(C2=CCCCC2)c2ccccn2c1C(=O)c1cccc(S(=O)(=O)N2CCOCC2)c1,83.9%,59.5%,57.8%,101%,91.4%,71.1%,104%,77.7%,89.1%,101%,91.8%,68.7%,99.8%,56.8%,71.5%,93.4%,59.6%,116%,81.5%,82.6%
NS(=O)(=O)c1cccc(NC(=O)C(=O)C2C(=O)Nc3ccccc32)c1 (stereo not given),99.8%,102%,74.6%,100%,107%,88.8%,96.7%,94.4%,95.6%,107%,113%,76%,99.5%,67.2%,129%,90.4%,-3.03% (active),120%,69.7%,100%
CC(=O)c1c[nH]c2ccc(-c3ccnc(Nc4ccc(NC(=O)c5cccc(F)c5)c(CN5CCOCC5)c4)n3)cc12,0.545% (active),7.18% (active),-56.1% (active),0.141% (active),8.5% (active),-0.531% (active),-74% (active),-41.2% (active),-3.87% (active),1.85% (active),-15.6% (active),-24.1% (active),-4.7% (active),2.38% (active),1.22% (active),-12.1% (active),-1.58% (active),-62.8% (active),2.24% (active),1.65% (active)
COc1ccc(-c2nc(SCCC(C)C)nc(N/N=C(/C)c3ccc(C)cc3)c2C#N)cc1,92.9%,112%,84%,86.8%,103%,85.8%,94.3%,87.4%,91%,103%,106%,90.8%,75%,66%,107%,89.6%,83.2%,99.4%,94.4%,88.3%
